Measurements as given in the supplement of paper PMC10849652.
About 7,900 targets were measured; listed, in parts, are those with a hit and a random draw of the rest. About 0.6% of all pairs of compound and target were hits. Unmarked numbers belong to inactive results.

Legend:
Assay in all cases: log2 fold change, soluble protein after heating vs DMSO (PISA); higher = thermal stabilisation; K562 cells, 10 uM, 30 min; active = over 0.2 and 3.5 SD of the protein, either way, in both replicates (recomputed)
[1] = compound: NC(=O)Nc1cc(-c2cccc(F)c2)sc1C(=O)N[C@H]1CCCNC1
In short: (§1)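 For each measurement, 10 μM compound was applied for 30 min to K562 cells at 2×10^6 cells/mL. Aliquots were heated for 3 min across 48°C-58°C, pooled, and extracted in PBS with 0.5% NP-40 at 4°C; the supernatant after 21,000xg for 90 min was soluble protein. This was quantified by TMTpro 16plex LC-MS/MS with channel sums equalised, and thermal stability was reported relative to control samples from duplicates, on a log2 fold-change scale.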

[2] = compound: NC(=O)c1cnc(N[C@@H]2CCCC[C@@H]2N)nc1Nc1cccc(-n2nccn2)c1
In short: as §1

[3] = compound: NC1(c2ccc(-c3nc4ccn5c(=O)[nH]nc5c4cc3-c3ccccc3)cc2)CCC1
In short: as §1

[4] = compound: NCC(=O)Nc1ccc(-n2nc(C(F)(F)F)cc2-c2ccc3c(ccc4ccccc43)c2)cc1
In short: as §1

entinostat = compound: Nc1ccccc1NC(=O)c1ccc(CNC(=O)OCc2cccnc2)cc1 [entinostat]
In short: as §1

vorinostat = compound: O=C(CCCCCCC(=O)Nc1ccccc1)NO [vorinostat]
In short: as §1

citarinostat = compound: O=C(CCCCCCNC(=O)c1cnc(N(c2ccccc2)c2ccccc2Cl)nc1)NO [citarinostat]
In short: as §1

silmitasertib = compound: O=C(O)c1ccc2c(c1)nc(Nc1cccc(Cl)c1)c1ccncc12 [silmitasertib]
In short: as §1

[5] = compound: O=C1NC(=O)C(c2cnc3ccccn23)=C1c1cn2c3c(cc(F)cc13)CN(C(=O)N1CCCCC1)CC2
In short: as §1

[6] = compound: c1cc(OCCN2CCCCC2)cc(-c2n[nH]c3ccc(-c4nnc[nH]4)cc23)c1
In short: as §1

entospletinib = compound: c1cn2cc(-c3ccc4cn[nH]c4c3)nc(Nc3ccc(N4CCOCC4)cc3)c2n1 [entospletinib]
In short: as §1

Chain of UniProt P0CL80 (P0CL80 whole entry, looked up): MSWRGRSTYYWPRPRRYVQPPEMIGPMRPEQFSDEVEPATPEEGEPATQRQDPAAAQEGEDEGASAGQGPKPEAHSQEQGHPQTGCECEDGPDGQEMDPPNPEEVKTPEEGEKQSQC
Chain of UniProt P05114 (P05114 whole entry, looked up): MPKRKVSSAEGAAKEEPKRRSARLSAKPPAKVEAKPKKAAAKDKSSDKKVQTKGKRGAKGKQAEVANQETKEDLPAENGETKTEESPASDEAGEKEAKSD
Chain of UniProt Q9P2H3 (Q9P2H3 whole entry, looked up): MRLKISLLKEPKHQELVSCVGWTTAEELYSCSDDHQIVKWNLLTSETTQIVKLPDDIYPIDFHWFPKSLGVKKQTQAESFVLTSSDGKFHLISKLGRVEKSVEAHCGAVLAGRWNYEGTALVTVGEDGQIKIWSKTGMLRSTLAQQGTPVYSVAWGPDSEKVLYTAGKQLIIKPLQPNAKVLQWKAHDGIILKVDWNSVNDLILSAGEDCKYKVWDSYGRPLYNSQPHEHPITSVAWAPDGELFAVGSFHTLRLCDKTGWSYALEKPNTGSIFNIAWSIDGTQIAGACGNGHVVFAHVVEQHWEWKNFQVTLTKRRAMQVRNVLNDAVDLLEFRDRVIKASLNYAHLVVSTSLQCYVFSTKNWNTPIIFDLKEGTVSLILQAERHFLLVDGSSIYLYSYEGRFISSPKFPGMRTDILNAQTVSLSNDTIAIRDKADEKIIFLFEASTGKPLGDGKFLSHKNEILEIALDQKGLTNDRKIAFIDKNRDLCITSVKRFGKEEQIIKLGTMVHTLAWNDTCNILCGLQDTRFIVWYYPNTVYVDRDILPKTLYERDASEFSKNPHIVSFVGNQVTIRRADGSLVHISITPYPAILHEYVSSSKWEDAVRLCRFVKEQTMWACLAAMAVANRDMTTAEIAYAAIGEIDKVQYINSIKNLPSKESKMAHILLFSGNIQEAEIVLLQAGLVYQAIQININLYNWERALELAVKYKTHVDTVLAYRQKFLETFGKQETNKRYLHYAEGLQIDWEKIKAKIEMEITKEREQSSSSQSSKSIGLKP
Chain of UniProt P49448 (P49448 whole entry, looked up): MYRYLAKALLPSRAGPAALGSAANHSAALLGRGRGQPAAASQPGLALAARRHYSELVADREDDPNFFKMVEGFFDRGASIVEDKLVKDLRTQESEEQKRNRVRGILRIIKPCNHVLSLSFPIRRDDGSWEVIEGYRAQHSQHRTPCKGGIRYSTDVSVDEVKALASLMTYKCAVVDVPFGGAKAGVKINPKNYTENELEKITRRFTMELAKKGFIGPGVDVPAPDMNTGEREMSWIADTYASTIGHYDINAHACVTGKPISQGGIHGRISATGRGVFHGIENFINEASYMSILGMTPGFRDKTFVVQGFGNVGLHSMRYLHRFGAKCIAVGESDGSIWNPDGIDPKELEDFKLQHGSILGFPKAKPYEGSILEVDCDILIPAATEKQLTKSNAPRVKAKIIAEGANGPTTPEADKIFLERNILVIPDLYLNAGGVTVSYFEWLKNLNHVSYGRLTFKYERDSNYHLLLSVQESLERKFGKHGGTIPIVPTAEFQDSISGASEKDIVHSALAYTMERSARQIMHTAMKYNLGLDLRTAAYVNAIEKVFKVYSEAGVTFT
Chain of UniProt Q00403 (Q00403 whole entry, looked up): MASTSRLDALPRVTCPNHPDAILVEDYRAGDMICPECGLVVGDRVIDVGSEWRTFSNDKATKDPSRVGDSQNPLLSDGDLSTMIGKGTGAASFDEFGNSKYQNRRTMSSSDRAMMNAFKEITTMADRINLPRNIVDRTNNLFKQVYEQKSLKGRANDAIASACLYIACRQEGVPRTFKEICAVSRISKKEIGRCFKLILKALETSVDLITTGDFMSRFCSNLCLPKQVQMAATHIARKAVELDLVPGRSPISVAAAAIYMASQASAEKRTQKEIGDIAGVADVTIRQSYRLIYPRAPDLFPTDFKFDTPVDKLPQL
Chain of UniProt Q49A26 (Q49A26 whole entry, looked up): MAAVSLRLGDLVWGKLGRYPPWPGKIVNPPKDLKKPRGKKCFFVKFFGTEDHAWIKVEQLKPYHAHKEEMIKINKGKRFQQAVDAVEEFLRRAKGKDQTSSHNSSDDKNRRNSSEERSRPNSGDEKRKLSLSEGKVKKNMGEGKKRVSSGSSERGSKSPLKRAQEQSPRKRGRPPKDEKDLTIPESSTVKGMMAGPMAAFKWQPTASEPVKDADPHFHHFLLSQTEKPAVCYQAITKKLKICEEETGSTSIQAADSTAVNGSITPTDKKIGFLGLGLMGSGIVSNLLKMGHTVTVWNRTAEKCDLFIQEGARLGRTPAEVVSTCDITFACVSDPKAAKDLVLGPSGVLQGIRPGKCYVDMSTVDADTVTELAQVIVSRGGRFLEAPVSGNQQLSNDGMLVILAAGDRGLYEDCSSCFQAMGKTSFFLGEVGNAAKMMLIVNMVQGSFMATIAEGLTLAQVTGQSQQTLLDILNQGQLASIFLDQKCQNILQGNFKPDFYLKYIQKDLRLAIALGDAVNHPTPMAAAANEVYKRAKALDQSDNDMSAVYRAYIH
Chain of UniProt P40939 (P40939 whole entry, looked up): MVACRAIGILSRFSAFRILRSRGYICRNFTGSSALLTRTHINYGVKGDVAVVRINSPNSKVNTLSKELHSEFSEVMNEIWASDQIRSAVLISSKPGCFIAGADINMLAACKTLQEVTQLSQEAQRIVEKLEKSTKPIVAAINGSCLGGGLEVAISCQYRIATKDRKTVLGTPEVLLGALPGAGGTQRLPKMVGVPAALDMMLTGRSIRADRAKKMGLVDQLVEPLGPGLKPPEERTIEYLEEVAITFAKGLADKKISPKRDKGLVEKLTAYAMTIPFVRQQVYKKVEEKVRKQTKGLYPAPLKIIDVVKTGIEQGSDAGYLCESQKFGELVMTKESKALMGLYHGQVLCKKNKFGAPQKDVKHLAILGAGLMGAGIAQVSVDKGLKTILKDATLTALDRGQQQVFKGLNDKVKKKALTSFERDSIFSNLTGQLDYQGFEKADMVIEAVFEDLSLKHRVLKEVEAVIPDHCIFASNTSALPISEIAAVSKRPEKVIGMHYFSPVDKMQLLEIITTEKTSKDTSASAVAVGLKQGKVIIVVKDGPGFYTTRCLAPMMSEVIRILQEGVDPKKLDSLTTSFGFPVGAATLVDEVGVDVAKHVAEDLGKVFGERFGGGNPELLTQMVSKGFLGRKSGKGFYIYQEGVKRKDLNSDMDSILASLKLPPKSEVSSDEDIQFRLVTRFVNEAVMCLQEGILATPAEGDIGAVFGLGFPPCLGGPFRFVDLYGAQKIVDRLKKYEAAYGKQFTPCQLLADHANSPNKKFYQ
Chain of UniProt Q92917 (Q92917 whole entry, looked up): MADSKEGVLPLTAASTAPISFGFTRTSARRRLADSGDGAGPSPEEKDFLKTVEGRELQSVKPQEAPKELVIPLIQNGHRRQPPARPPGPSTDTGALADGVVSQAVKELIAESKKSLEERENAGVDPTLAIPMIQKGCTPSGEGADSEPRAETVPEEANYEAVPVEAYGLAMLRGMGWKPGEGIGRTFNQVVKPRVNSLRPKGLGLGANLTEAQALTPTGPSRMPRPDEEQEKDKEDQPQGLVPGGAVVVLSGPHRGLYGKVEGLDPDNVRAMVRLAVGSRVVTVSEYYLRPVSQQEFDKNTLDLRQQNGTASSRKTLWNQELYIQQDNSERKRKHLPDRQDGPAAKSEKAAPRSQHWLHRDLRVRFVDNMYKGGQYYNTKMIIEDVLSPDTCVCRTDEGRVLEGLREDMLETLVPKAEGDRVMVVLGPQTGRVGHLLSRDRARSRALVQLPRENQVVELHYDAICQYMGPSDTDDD
Chain of UniProt Q9BYC5 (Q9BYC5 whole entry, looked up): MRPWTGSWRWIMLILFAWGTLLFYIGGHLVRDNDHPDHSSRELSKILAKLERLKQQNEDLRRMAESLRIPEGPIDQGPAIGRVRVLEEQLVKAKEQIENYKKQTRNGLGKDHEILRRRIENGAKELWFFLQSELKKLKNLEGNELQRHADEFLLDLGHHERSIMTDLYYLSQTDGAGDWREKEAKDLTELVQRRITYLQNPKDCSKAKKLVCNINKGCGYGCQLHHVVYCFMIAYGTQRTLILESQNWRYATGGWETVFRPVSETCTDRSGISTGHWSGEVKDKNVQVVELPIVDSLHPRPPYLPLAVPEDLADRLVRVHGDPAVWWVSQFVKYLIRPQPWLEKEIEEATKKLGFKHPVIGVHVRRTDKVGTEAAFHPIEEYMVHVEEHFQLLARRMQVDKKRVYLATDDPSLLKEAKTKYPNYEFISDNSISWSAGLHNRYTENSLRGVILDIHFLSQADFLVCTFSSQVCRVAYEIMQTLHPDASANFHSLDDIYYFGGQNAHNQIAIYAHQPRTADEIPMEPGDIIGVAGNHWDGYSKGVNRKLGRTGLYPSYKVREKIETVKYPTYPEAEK
Chain of UniProt Q9UJ14 (Q9UJ14 whole entry, looked up): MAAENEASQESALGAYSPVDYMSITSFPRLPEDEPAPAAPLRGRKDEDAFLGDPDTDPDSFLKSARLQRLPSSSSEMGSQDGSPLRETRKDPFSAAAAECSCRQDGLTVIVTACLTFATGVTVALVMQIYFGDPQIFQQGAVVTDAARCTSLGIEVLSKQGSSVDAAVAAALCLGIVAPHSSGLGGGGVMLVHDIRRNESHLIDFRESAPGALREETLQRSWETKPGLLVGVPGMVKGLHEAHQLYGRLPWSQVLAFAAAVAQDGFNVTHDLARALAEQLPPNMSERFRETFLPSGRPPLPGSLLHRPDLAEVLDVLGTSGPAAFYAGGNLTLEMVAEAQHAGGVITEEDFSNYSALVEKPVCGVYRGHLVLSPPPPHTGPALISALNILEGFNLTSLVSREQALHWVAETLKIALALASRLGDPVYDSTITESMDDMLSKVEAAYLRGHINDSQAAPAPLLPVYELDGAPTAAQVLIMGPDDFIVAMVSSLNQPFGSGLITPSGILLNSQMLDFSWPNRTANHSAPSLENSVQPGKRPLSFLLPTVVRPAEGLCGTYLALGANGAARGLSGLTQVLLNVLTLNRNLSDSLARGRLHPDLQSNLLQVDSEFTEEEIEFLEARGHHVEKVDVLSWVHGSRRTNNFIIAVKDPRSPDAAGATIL

Target | log2 fold change [1] | log2 fold change [2] | log2 fold change [3] | log2 fold change [4] | log2 fold change (entinostat) | log2 fold change (vorinostat) | log2 fold change (citarinostat) | log2 fold change (silmitasertib) | log2 fold change [5] | log2 fold change [6] | log2 fold change (entospletinib)
GBF1 (UniProt Q92538) | -0.026 | -0.012 | -0.122 | -0.058 | 0.053 | 0.144 | 0.124 | -0.018 | -0.001 | -0.023 | -0.005
GLUD2 (UniProt P49448) | -0.086 | -0.03 | -0.006 | 0.027 | -0.053 | -0.051 | -0.07 | -0.136 | -0.008 | -0.017 | 0.14
HMGN1 (UniProt P05114) | 0 | 0.024 | 0.144 | 0.03 | -0.053 | -0.048 | -0.096 | 0.037 | -0.003 | -0.023 | 0.089
HAUS4 (UniProt Q9H6D7) | 0.067 | -0.165 | 0.229 | -0.089 | 0.12 | 0.01 | -0.106 | 0.095 | 0.088 | -0.08 | 0.147
HNRNPUL1 (UniProt Q9BUJ2) | -0.059 | 0.028 | -0.081 | -0.059 | -0.012 | 0.03 | 0.002 | 0.034 | 0.08 | -0.046 | -0.029
HADHA (UniProt P40939) | -0.035 | 0.033 | 0.131 | 0.125 | 0.045 | -0.059 | 0.018 | -0.1 | 1.01 (active) | -0.007 | 0.01
HK2 (UniProt P52789) | 0.003 | -0.012 | -0.059 | 0.016 | 0.022 | 0.048 | 0.046 | -0.021 | -0.065 | -0.059 | -0.54 (active)
GLUL (UniProt P15104) | 0.059 | -0.104 | 0.061 | 0.018 | -0.009 | 0.04 | -0.024 | 0.032 | -0.012 | -0.087 | -0.019
GAGE12F (UniProt P0CL80) | 0.029 | -0.013 | 0.083 | -0.059 | 0.031 | 0.024 | 0 | 0.01 | 0.021 | -0.08 | 0.031
IFT80 isoform 3 (UniProt Q9P2H3) | 0.027 | 0.031 | -0.081 | 0.003 | -0.005 | 0.04 | 0.011 | -0.085 | -0.086 | -0.093 | -0.019
FHOD1 (UniProt Q9Y613) | -0.075 | -0.042 | 0.179 | 0.051 | -0.103 | 0.034 | -0.073 | 0.177 | 0.23 | -0.085 | 0.209
GEMIN2 (UniProt O14893) | -0.05 | -0.015 | 0.017 | -0.116 | -0.055 | 0.102 | -0.103 | 0.038 | 0.375 (active) | 0.073 | 0.002
GGT7 (UniProt Q9UJ14) | -0.034 | 0.04 | -0.076 | 0.288 (active) | -0.081 | 0.062 | 0.058 | -0.009 | -0.061 | 0.002 | -0.019
GPKOW (UniProt Q92917) | -0.014 | 0 | -0.096 | -0.216 | 0.042 | 0.122 | 0.048 | -0.078 | -0.061 | -0.01 | -0.025
GTF2B (UniProt Q00403) | -0.009 | -0.08 | -0.172 | -0.056 | 0.047 | 0.211 | 0.037 | 0.005 | -0.156 | 0.022 | -0.04
GLA (UniProt P06280) | 0.04 | -0.049 | -0.143 | -0.066 | -0.034 | 0.056 | 0.027 | -0.03 | -0.036 | 0.029 | 0.017
GLYR1 (UniProt Q49A26) | -0.023 | 0.034 | -0.032 | 0.112 | -0.049 | 0.027 | 0.011 | -0.015 | -0.009 | -0.135 | 0.041
HADHB (UniProt P55084) | -0.079 | 0.021 | 0.104 | 0.078 | 0.014 | 0 | 0.037 | -0.115 | 0.716 (active) | -0.056 | 0.006
FUT8 (UniProt Q9BYC5) | -0.022 | 0.094 | -0.107 | -0.014 | 0.042 | -0.001 | 0.108 | 0.013 | -0.146 | 0.027 | -0.048
FLNA (UniProt P21333) | -0.069 | -0.069 | -0.093 | -0.072 | 0.042 | 0.061 | 0.062 | 0.11 | -0.002 | -0.032 | 0.062
